Screens as filed in PubChem BioAssay.
Only some compounds are listed: those with a hit (about 2.7% of all), similar ones and a draw of the others.
FAS TE block: blocks the thioesterase domain of human fatty acid synthase; inhibition, % at 15 µM; P49327; actives 0.67% (n = 360,000); recombinant FAS-TE, OMFH fluorogenic substrate, fluorescence endpoint;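 active = compounds whose normalised, plate-corrected inhibition of enzyme fluorescence in the single-dose primary screen is 50% or more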
PfG6PD inh: PfG6PD (Plasmodium falciparum) enzyme inhibition | actives 0.78% (n = 350,000) | inhibition, % at 20 µM | PfGluPho enzyme, NADPH resazurin-diaphorase fluorescence | AID 504690;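 active = inhibition reaching at least a set limit at 20 µM in the primary screen, cut at about 59% in these data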
Neddylation inh: blocks human cullin neddylation | P61081+Q13564 | TR-FRET cullin neddylation, biochemical | calls only at 25 µM | actives 0.58% (n = 360,000); in the data active = inhibition above about 36%
Target sequence (P61081 whole entry, looked up): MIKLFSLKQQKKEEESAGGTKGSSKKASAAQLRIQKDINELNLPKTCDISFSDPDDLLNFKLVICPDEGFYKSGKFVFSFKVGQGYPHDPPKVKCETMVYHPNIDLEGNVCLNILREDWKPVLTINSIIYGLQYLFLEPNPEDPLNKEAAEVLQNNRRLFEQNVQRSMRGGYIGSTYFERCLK
Target sequence (Q13564 whole entry, looked up): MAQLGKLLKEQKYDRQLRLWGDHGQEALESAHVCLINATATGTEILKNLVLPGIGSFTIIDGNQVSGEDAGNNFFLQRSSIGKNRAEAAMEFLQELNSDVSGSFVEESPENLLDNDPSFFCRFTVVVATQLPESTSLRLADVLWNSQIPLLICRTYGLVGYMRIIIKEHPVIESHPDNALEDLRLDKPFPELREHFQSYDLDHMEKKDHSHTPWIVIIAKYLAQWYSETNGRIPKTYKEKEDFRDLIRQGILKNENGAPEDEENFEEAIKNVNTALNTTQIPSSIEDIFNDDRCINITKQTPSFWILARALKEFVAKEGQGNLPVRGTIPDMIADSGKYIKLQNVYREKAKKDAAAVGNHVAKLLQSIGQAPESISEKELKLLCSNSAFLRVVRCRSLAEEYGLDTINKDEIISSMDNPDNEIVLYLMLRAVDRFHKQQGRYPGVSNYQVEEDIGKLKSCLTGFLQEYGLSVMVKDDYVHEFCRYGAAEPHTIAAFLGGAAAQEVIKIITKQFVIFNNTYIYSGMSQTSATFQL
KLK7 zymogen act: activates the human kallikrein-7 zymogen | P49862 | activation, % at 7 µM | purified proKLK7, EDANS-DABCYL substrate fluorescence; 100% is mature enzyme control, 0% vehicle | actives 0.9% (n = 370,000);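 active = activation above the mean of all tested compounds plus 3 SD, computed per campaign excluding outliers beyond control limits, cut at about 13% in these data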
PfGluPho conf: confirmation of Plasmodium falciparum G6PD inhibitors; actives 34% (n = 2,400); inhibition, % at 20 µM; AID 504753; shares compounds with PfG6PD inh; recombinant PfGluPho, NADPH-diaphorase-resazurin fluorescence;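 active = inhibition of at least 50% at 20 µM in any single replicate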
Diaph ctr 10uM: inhibits diaphorase or oxidizes, flagging false PfG6PD hits; inhibition, % at 20 µM; shares compounds with PfG6PD inh; diaphorase-coupled resazurin reduction, fluorescence, NADPH 10 uM; actives 39% (n = 820);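 active = average inhibition reaching 50% or more with the compound at 20 µM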;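 note: resorufin red fluorescence formed as diaphorase reduces resazurin using NADPH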
Diaphorase 30uM: counter-screen for P. falciparum G6PD inhibitors: diaphorase inhibitors, oxidizers; shares compounds with PfG6PD inh; Diaphorase/resazurin coupled assay, resorufin fluorescence, 30 uM NADPH; actives 29% (n = 820); inhibition, % at 20 µM;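 active = inhibition averaging 50% or more, tested at 20 µM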
Each line names hits and unclear results; the compound was inactive in the other large screens (follow-up assays come after a bar, where shown).

CC(=O)Nc1ccc(S(=O)(=O)/N=C2\C(=O)c3ccccc3C([O-])=C2n2cc[n+](-c3ccccn3)c2)cc1	PfG6PD inh 69 | PfGluPho conf 56 | Diaph ctr 10uM inactive | Diaphorase 30uM inactive
O=C(Nc1ccc(/C=C/c2nc3ccccc3o2)cc1)c1c(F)cccc1F	none (not shown: Neddylation inh)
O=C(CN1C(=O)CNC1=O)Nc1ccc(Cl)cc1	none
Nn1c(SCc2c(Cl)cccc2Cl)nnc1-c1n[nH]c2c1CCC2	none (no result: FAS TE block, PfG6PD inh, Neddylation inh)
CCCC[n+]1c(C)sc2cc(OC)ccc21	none
C/C(=N\Nc1nc2ccccc2[nH]1)c1ccc(Cl)s1	PfG6PD inh 77 | PfGluPho conf inactive
COc1ccc(C(=O)Nc2ccc3ccccc3c2)c(OC)c1	PfG6PD inh 73.7 | PfGluPho conf inactive
CCCCCCCCN1CN2Cc3cc(OC)ccc3C2CS1(=O)=O (stereo not given)	none (no result: FAS TE block, PfG6PD inh, Neddylation inh)
O=C(N/N=C/c1ccccc1)C(O)c1ccccc1 (stereo not given)	none
CCCCCNC(=O)C(c1ccc(C(F)(F)F)cc1)n1c(=O)c(-c2ccco2)nc2ccccc21 (stereo not given)	none (no result: FAS TE block, PfG6PD inh)
CCOC(=O)c1cc2c(=O)n3ccccc3nc2n(Cc2ccco2)c1=NC(=O)c1ccccc1OC	none (not shown: Neddylation inh)
O=C(c1ccc(Cl)cc1)c1ccccc1C(=O)N1CCOCC1	PfG6PD inh 62.9 | PfGluPho conf inactive
CN1CCSc2ccc(C(=O)Nc3cccc(F)c3)cc21	PfG6PD inh 63.5 (not shown: Neddylation inh) | PfGluPho conf inactive
Cc1no[n+]([O-])c1COc1cccc(/C=N/Nc2nncn2N)c1	PfG6PD inh 100 | PfGluPho conf 55 | Diaph ctr 10uM inactive | Diaphorase 30uM inactive
COc1nc(Cl)cn(-c2ccc(C)cc2)c1=O	none
Cc1c(C(=O)O)sc(=S)n1-c1ccc(Cl)cc1	none
O=[N+]([O-])c1cccc(CSC2=NCCN2S(=O)(=O)c2ccccc2)c1	PfG6PD inh 72 | PfGluPho conf inactive
COC(=O)c1cc2c(n1S(=O)(=O)c1ccc(C)cc1)C(=O)C(=O)c1[nH]cc(C(=O)OCc3ccccc3)c1-2	PfG6PD inh 77 (no result: KLK7 zymogen act) | PfGluPho conf 50 | Diaph ctr 10uM inactive | Diaphorase 30uM inactive
COC(=O)/C=C1\OCc2ccc(C)cc21	none (no result: FAS TE block, PfG6PD inh)
Nc1cc2nc3ccccc3oc-2cc1=O	PfG6PD inh 74 | PfGluPho conf inactive
S=C(Nc1ccc(Cl)cc1Cl)Nn1cnnc1	none | PfGluPho conf inactive
Cc1cc(C)c(C)c(Cn2c(CO)nc3ccccc32)c1C	PfG6PD inh 69.3 | PfGluPho conf inactive
Cc1cc(C)n2nc(-c3ccc(F)cc3)cc2n1	none
COc1ccc(CCn2c(NN)nc3c2c(=O)[nH]c(=O)n3C)cc1	PfG6PD inh 103 | PfGluPho conf 88 | Diaph ctr 10uM inactive | Diaphorase 30uM inactive
Nc1c(C(=O)NCc2cccnc2)sc(=S)n1-c1ccccc1	none | PfGluPho conf inactive
COCCNC(=O)C1CCCN(Cc2ccc(C)cc2)CC1 (stereo not given)	none (no result: PfG6PD inh)
O=C(Nc1nnc(S(=O)(=O)N2CCOCC2)s1)c1ccc(Cl)cc1	PfG6PD inh 104 | PfGluPho conf 72 | Diaph ctr 10uM 72 | Diaphorase 30uM 54
[O-]/[N+](=C\c1ccco1)c1ccc(Cl)cc1	PfG6PD inh 89 | PfGluPho conf 62 | Diaph ctr 10uM inactive | Diaphorase 30uM inactive
CCOC(=O)C1C(=O)NC(SCC(=O)Nc2nccs2)=C(C#N)C1c1ccccc1OCC (stereo not given)	PfG6PD inh 70 (no result: KLK7 zymogen act) | PfGluPho conf inactive
Oc1ccc(N2CCN(Cc3ccc(OCCCN4CCCCC4)cc3)CC2)cc1	PfG6PD inh 75 | PfGluPho conf inactive
O=C1CC(c2ccccc2)n2nc(N3C(=O)CCC3=O)nc2N1 (stereo not given)	none
COc1ccccc1S(=O)(=O)n1cc(Cc2ccccc2)c(N)n1	PfG6PD inh 76 | PfGluPho conf inactive
COc1ccc(CNC(=O)c2sc(=S)n(-c3ccc(OC)cc3)c2N)cc1	PfG6PD inh 63 (no result: KLK7 zymogen act) | PfGluPho conf inactive
CC1=CC(=O)c2ccccc2C1=O	none
CCNC(=O)c1cc2c(=O)n3cccc(C)c3nc2n(Cc2ccc(C)cc2)c1=N	none (not shown: Neddylation inh)
COC(=O)C1=C(C)N(Cc2cccc(C(F)(F)F)c2)C(=NCc2ccc(C(F)(F)F)cc2)NC1c1cccc(F)c1 (stereo not given)	none (no result: FAS TE block, PfG6PD inh, Neddylation inh)
COc1ccc2c(c1)OC(O)(C(F)F)CC2=O (stereo not given)	none
CC1CN(c2ccccc2)NC1=O (stereo not given)	PfG6PD inh 105.8 | PfGluPho conf 107.0 | Diaph ctr 10uM inactive | Diaphorase 30uM inactive
S=C(NCc1ccccc1)NNc1nc2ccccc2[nH]1	PfG6PD inh 77 | PfGluPho conf inactive
Cc1ccc(Nc2nnc(SCC(=O)c3ccc(O)cc3O)s2)cc1	PfG6PD inh 68 | PfGluPho conf inactive
COC(=O)C1CN(Cc2cn(Cc3ccccc3)nn2)CCS(=O)(=O)N1Cc1ccc(Cl)cc1 (stereo not given)	none (no result: FAS TE block, PfG6PD inh, Neddylation inh)
CCN(CC)CCNC(=O)c1ccc(NC(=O)c2ccc(S(=O)(=O)N(C)c3ccccc3OC)cc2)cc1	none
COC(=O)c1cc2c(=O)n3ccccc3nc2n(Cc2cccnc2)c1=N	none (no result: FAS TE block, Neddylation inh, KLK7 zymogen act)
COc1ccc(/C=N/NC(=O)Cc2ccc(Cl)cc2)cc1OC	none
CCOc1ccc(S(=O)(=O)Nc2cc(SCC(=O)O)c(O)c3ccccc23)cc1	PfG6PD inh 104 | PfGluPho conf 97 | Diaph ctr 10uM inactive | Diaphorase 30uM inactive
O=S1(=O)CC(N2CCC(c3ccccc3)CC2)CN1Cc1ccccc1 (stereo not given)	none (no result: PfG6PD inh)
Cc1cc(Nc2ccc(Cl)cc2)nc(NCc2ccccc2)n1	PfG6PD inh 60 (not shown: Neddylation inh) | PfGluPho conf inactive
CCOC(=O)C1C(=O)NC(SCC(=O)OC)=C(C#N)C1c1ccccc1OCC (stereo not given)	none (no result: KLK7 zymogen act)
Cn1c(SCC(=O)Nc2ccc(C(=O)O)cc2)nnc1-c1ccccn1	none (no result: FAS TE block, PfG6PD inh, Neddylation inh)
COc1ccc(-c2c(Cc3ccccc3)nc(NC(=O)c3ccccc3F)n2C)cc1	none (no result: FAS TE block, PfG6PD inh, Neddylation inh)
CCCCCNc1ncnc2c(C)[nH]nc12	none (no result: PfG6PD inh)
CCc1ccc(S(=O)(=O)Nc2cc(SCC(=O)O)c(O)c3ccccc23)cc1	PfG6PD inh 89 | PfGluPho conf 81 | Diaph ctr 10uM inactive | Diaphorase 30uM inactive
COc1ccc2cc(-c3ccccc3)ncc2c1	none
CC(C)(C)c1ccc(OCCn2nc(C(=O)O)c3ccccc3c2=O)cc1	PfG6PD inh 62.4 | PfGluPho conf inactive
